Assay [1] can be described thus: ATG_CRE_CIS: Attagene CIS-FACTORIAL HepG2 Assay for human cAMP Responsive Element (CRE) binding protein 3 (AID 2282926). Conditions: HepG2 CRE cis-reporter, Attagene multiplexed mRNA; actives raise or lower the signal. Summed up: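 HepG2 cells transiently transfected with a multiplexed reporter library (CRE-driven unit among them) were dosed for 24 h. Reporter mRNA was quantified by RT-PCR, fluorescent labelling, HpaI digestion and capillary electrophoresis, with bidirectional fitting against DMSO baseline.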

Assay [2] has as its target CCAAT/enhancer-binding protein beta (Homo sapiens) (UniProt P17676). The experiment in a line: ATG_C_EBP_CIS: Attagene CIS-FACTORIAL HepG2 Assay for human CCAAT/Enhancer Binding Protein (C/EBP) beta (AID 2282927). Conditions: HepG2 Attagene cis-factorial transcription factor reporter; actives raise or lower the signal. Summed up:
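Endogenous transcription factor activity in human liver HepG2 cells is inferred from induction of a CEBPB-linked reporter mRNA. Exposure lasts 24 h; activity is fitted in both directions relative to DMSO.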

The nature of assay [3]: ATG_CMV_CIS: Attagene CIS-FACTORIAL HepG2 Assay for human CMV (Internal Marker) (AID 2282928).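 Also: endpoint acts as a background internal control marker rather than a target.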 Conditions: HepG2 CMV promoter reporter, transcription factor profiling; actives raise or lower the signal. Summed up: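 Cell system: HepG2, transiently transfected multiple reporter units under cis promoters. Exposure: 24 h. Detection: RT-PCR, FAM labeling, HpaI digestion, capillary electrophoresis. Analysis: bidirectional, DMSO baseline.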

A short description of assay [4]: ATG_DR4_LXR_CIS: Attagene CIS-FACTORIAL HepG2 Assay for human Liver X Receptor (LXR), DR4 submotif (AID 2282929). The conditions noted are these: HepG2 Attagene DR4 cis-reporter, mRNA transcription; actives raise or lower the signal. Summed up: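 Endogenous factor activity at a DR4 cis-element is read as reporter mRNA in transiently transfected HepG2 cells. Exposure lasts 24 h; transcripts are amplified, fluorescently labelled and sized by capillary electrophoresis, with DMSO as baseline.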

Assay [5] deals with Aryl hydrocarbon receptor (Homo sapiens) (UniProt P35869). As to the kind of experiment: ATG_Ahr_CIS: Attagene CIS-FACTORIAL HepG2 Assay for human Aryl Hydrocarbon Receptor (Ahr) (AID 2282930). The conditions noted are these: HepG2 AhR cis-factorial reporter transcription; actives raise or lower the signal. Summed up:
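Transient MRTU transfection of HepG2 → 24 h compound exposure → total RNA, oligo(dT) RT → PCR, 6-FAM extension, HpaI cut → CE fluorescence. DMSO = baseline; bidirectional curve fit.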

Assay [6] can be described thus: ATG_AP_1_CIS: Attagene CIS-FACTORIAL HepG2 Assay for human Activator Protein 1 (AP-1) (AID 2282931). The conditions noted are these: HepG2 Attagene cis-factorial AP-1 reporter mRNA; actives raise or lower the signal. Summed up:
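Fluorescence of labelled PCR fragments separated by capillary electrophoresis gives reporter mRNA levels. HepG2 with transfected cis-regulated reporter units, 24 h exposure; DMSO serves as baseline for bidirectional curve fits.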

Assay [7] can be described thus: ATG_AP_2_CIS: Attagene CIS-FACTORIAL HepG2 Assay for human Activator Protein 2 (AP-2) (AID 2282932). The conditions noted are these: HepG2 AP-2 cis-reporter, Attagene transcription factor profiling; actives raise or lower the signal. Summed up: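 HepG2, transient MRTU transfection, cis-regulated reporters; 24 h compound exposure; RNA isolated, RT-PCR, 6-FAM labelling, HpaI digest, CE fluorescence. DMSO = negative control/baseline, bidirectional fit.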

A short description of assay [8]: ATG_BRE_CIS: Attagene CIS-FACTORIAL HepG2 Assay for human Bone Morphogenetic Protein (BMP) Response Element (BRE) (AID 2282933). Conditions: HepG2 BMP response element reporter, Attagene transcription factor profiling; actives raise or lower the signal. Summed up: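 Read-out: reporter mRNA induction quantified by RT-PCR and capillary electrophoresis after 24 h chemical exposure of transfected HepG2 cells. Endogenous factor activity on the BMP response element; gain or loss fitted against DMSO baseline.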

Assay [9] can be described thus: APR_HepG2_CellLoss_72hr: Apredica 72-hour HepG2 Assay for Cell Loss (AID 2282915). The conditions noted are these: high-content imaging. Summed up:
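Cell number comes from Hoechst 33342-labelled nuclei, imaged at 20x after 3.7% formaldehyde fixation. Dosing was 0.39–200 uM, ten concentrations in duplicate, 0.5% DMSO final, for 72 h. Bidirectional fit relative to DMSO baseline.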

The nature of assay [10]: APR_HepG2_P-H2AX_72hr: Apredica 72-hour HepG2 Assay for H2AX Phosphorylation (AID 2282916).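 Also: phospho-histone H2A.x immunostain intensity per cell marking DNA damage.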 Conditions: imaging, actives raise or lower the signal. Summed up: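 HepG2; cpd 0.39–200 uM ×10 conc, duplicates; 0.5% DMSO; 72 hr. Fix 3.7% formaldehyde 30 min RT, 0.5% Triton X-100 10 min. Anti-phospho-H2A.x 1:200 + Hoechst 2 ug/mL, 60 min RT; ArrayScan imaging.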
Assay [11] is described as follows: APR_HepG2_MitoMembPot_72hr: Apredica 72-hour HepG2 Assay for Mitochondrial Membrane Potential (AID 2282917). Conditions: imaging, actives raise or lower the signal. Summed up: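 Membrane potential read by MitoTracker Red CMXRos (250 nM, 30 min, pre-fixation) fluorescence imaging of HepG2 after 72 hr exposure. Ten concentrations, 0.39–200 uM, duplicate wells, 0.5% DMSO; fitted in both directions against DMSO baseline.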

Assay [12] in a line: APR_HepG2_MitoticArrest_72hr: Apredica 72-hour HepG2 Assay for Mitotic Arrest (AID 2282918). Conditions: high-content imaging, actives raise or lower the signal. Summed up: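 HepG2 cells were exposed for 72 hr to compound at 0.39–200 uM (10 concentrations, duplicate) in 0.5% v/v DMSO, fixed in 3.7% formaldehyde, immunostained for phospho-histone H3 with Hoechst 33342 and imaged by high-content fluorescence; bidirectional fits versus DMSO.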

The nature of assay [13]: APR_HepG2_MicrotubuleCSK_72hr: Apredica 72-hour HepG2 Assay for Microtubule CSK Stabilty (AID 2282919). Conditions: HepG2 microtubule cytoskeleton, high-content imaging, actives raise or lower the signal. Summed up: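 Read-out is tubulin fluorescence intensity from high-content imaging of HepG2 cells, with nuclei identified by Hoechst 33342. Treatment lasts 72 h at 0.39–200 uM, and curves are fitted bidirectionally against the DMSO negative control.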

A short description of assay [14]: APR_HepG2_P-H2AX_24hr: Apredica 24-hour HepG2 Assay for H2AX Phosphorylation (AID 2282920). Conditions: high-content imaging, actives raise or lower the signal. Summed up:
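HepG2 human liver cells were exposed for 24 hr to compounds at 0.39–200 uM in duplicate, with 0.5% v/v DMSO final. Fixed cells were immunostained for phospho-histone H2A.x plus Hoechst 33342, imaged by HCS fluorescence, and fitted bidirectionally against DMSO.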

Assay [15] is described as follows: APR_HepG2_StressKinase_72hr: Apredica 72-hour HepG2 Assay for Stress Kinase (AID 2282921). The conditions noted are these: HepG2 stress kinase (phospho-c-Jun) imaging, actives raise or lower the signal. Summed up: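 Dose 0.39–200 uM (10 pts, duplicate), 0.5% DMSO; 72 h; fix 3.7% formaldehyde 30 min RT; Triton permeabilize; anti-phospho-c-Jun/Cy3 + Hoechst 60 min RT; image 20x; fit gain/loss vs DMSO.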

Assay [16] can be described thus: APR_HepG2_StressKinase_24hr: Apredica 24-hour HepG2 Assay for Stress Kinase (AID 2282922). Conditions: HepG2 stress kinase (phospho-c-Jun) imaging, actives raise or lower the signal. Summed up:
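HepG2, 24 hr dosing, 0.39–200 uM in duplicate, 0.5% DMSO; formaldehyde fix (3.7%), 0.5% Triton X-100; anti-phospho-c-Jun + Cy3 secondary, Hoechst counterstain; ArrayScan imaging; bidirectional curve fit vs DMSO baseline.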

The nature of assay [17]: APR_HepG2_p53Act_72hr: Apredica 72-hour HepG2 Assay for p53 Activation (AID 2282923).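 Also: average cellular p53 protein immunofluorescence intensity in HepG2 cells.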 The conditions noted are these: high-content imaging, actives raise or lower the signal. Summed up: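 10-pt conc. 0.39–200 uM, duplicate, 0.5% DMSO; 72 hr exposure; 3.7% formaldehyde fix, 0.5% Triton perm; sheep anti-p53/Cy5 + Hoechst; ArrayScan 20x, 6 images/well; gain/loss fit vs DMSO.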

The nature of assay [18]: APR_HepG2_MitoMass_72hr: Apredica 72-hour HepG2 Assay for Mitochondrial Mass (AID 2282924).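 Also: MitoTracker Red CMXRos stain intensity per cell imaged as mitochondrial mass.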 The conditions noted are these: high-content imaging, actives raise or lower the signal. Summed up: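 HepG2, 72 hr cmpd, 10 conc 0.39–200 uM in dup, DMSO 0.5% v/v. MitoTracker Red CMXRos 250 nM 30 min pre-fix; formaldehyde 3.7% fix 30 min RT. HCS imaging, gain/loss fit vs DMSO.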

A short description of assay [19]: APR_HepG2_NuclearSize_72hr: Apredica 72-hour HepG2 Assay for Nuclear Size (AID 2282925). Conditions: high-content imaging, actives raise or lower the signal. Summed up: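 HepG2; cpd 0.39–200 uM, 10 conc, duplicate; 72 h; DMSO 0.5% v/v; fix 3.7% formaldehyde 30 min RT; Triton permeabilization; Hoechst 2 ug/mL; HCS imaging 20x; nuclear diameter; gain/loss fit vs DMSO.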

The target of assay [20] is Retinoic acid receptor alpha (Homo sapiens) (UniProt P10276). The experiment in a line: ATG_DR5_RAR_CIS: Attagene CIS-FACTORIAL HepG2 Assay for human Retinoic Acid Receptor Alpha (RARE), DR5 submotif (AID 2282934).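 As to AC50: reporter responds to endogenous RAR alpha beta and gamma in HepG2 not RARA alone.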 The conditions noted are these: HepG2 Attagene cis-factorial RARE DR5 reporter, mRNA; actives raise or lower the signal. Summed up:
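Transient MRTU transfection of HepG2; 24 h compound treatment; TriZol RNA, oligo(dT) RT, PCR, FAM labelling, capillary electrophoresis. Bidirectional fit vs DMSO. Endogenous TF activity at DR5 RARE.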

“And” between values parts separate entries of the source, which are not always exact repeats. Identical values can stand only once. Where a structure was tested more than once in an assay, its records may differ in their call. The source made the active and inactive calls. The calls were made as follows: active = hit-call score of the fitted dose curve at least 0.9, where 1 is the maximum; inactive = score below 0.9.

By AC50 is commonly meant the midpoint of the concentration-response curve, whichever way the signal moves.

Sequence of CCAAT/enhancer-binding protein beta (Homo sapiens) (P17676 whole entry, looked up): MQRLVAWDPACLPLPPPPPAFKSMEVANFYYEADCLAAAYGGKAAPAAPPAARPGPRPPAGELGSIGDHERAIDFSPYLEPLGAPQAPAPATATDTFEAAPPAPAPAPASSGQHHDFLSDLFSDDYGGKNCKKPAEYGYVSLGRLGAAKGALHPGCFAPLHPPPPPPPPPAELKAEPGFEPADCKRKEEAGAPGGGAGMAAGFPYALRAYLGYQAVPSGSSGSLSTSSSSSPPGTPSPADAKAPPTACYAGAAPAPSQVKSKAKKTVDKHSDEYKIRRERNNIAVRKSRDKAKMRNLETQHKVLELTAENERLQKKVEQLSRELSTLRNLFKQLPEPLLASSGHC
Sequence of Aryl hydrocarbon receptor (Homo sapiens) (P35869 whole entry, looked up): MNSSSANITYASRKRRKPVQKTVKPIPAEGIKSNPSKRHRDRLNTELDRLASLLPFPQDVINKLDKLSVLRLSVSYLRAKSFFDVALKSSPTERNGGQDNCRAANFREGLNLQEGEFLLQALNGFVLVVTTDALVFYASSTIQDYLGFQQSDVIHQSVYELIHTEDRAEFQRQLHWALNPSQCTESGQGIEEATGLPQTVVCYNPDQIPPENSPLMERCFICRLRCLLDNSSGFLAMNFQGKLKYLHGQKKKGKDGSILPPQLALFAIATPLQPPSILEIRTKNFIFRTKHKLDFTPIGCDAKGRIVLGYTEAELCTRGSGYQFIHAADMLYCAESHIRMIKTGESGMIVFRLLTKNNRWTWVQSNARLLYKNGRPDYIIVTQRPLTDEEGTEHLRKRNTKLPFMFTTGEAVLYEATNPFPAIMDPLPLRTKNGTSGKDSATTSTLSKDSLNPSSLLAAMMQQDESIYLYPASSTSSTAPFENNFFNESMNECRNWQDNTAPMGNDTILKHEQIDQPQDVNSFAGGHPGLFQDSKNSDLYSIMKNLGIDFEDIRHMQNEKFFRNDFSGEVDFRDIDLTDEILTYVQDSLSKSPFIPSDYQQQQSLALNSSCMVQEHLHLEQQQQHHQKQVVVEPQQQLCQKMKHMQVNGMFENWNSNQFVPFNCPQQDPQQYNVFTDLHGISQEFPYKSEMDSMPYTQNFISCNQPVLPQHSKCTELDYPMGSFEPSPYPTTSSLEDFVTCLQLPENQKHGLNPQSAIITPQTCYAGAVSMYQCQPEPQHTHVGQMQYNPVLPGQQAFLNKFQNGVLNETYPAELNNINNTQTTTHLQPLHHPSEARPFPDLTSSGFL
Sequence of Retinoic acid receptor alpha (Homo sapiens) (P10276 whole entry, looked up): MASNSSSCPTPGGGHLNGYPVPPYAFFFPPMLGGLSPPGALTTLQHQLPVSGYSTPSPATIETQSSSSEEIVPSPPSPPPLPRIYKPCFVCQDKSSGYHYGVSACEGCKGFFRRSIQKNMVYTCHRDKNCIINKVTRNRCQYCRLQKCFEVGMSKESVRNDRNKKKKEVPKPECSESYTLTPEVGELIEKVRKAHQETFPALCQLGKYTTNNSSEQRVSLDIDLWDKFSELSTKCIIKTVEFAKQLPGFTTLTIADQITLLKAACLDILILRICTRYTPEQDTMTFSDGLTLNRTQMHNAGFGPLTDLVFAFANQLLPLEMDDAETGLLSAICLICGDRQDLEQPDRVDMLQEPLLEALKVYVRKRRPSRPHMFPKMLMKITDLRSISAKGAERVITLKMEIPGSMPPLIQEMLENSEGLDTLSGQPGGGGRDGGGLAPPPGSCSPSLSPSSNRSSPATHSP

Take `c1coc(CNc2ncnc3nc[nH]c23)c1`: the result in assay [1], in [2], in assay [3], in assay [4], in assay [5] and in [6] was inactive. Also, the call in assay [7] and in assay [8] was inactive.

`C=CCOC(=O)/C=C\C(=O)OCC=C`: the AC50 is 27.1 µM (active) in [1]; 63.8 µM (active) in assay [3]; 27.9 µM (active) in [4]; 61.2 µM (active) in [5]; 21.7 µM (active) in assay [7]. Further, the result in assay [2], in [6] and in assay [8] was inactive.

Regarding `CC(CO)c1ccccc1` (centres undefined), the compound was classed as inactive in assay [1], in [2], in [3], in assay [4], in [5] and in [6]. For the same compound, the compound was called inactive in assay [7] and in assay [8].

On to `CC1=C(C=O)C(C)(C)CCC1`, for which the result in assay [1], in [2], in [3], in assay [4], in assay [5] and in assay [6] was inactive. Further, the outcome in assay [7] and in assay [8] was inactive.

With `C#C[C@]1(O)CC[C@H]2[C@@H]3CCc4cc(O)ccc4[C@H]3CC[C@@]21C`, the half-maximal activity concentration (AC50) in assay [9] is 34.6 µM (active); in [10] it was 70.6 µM (active); in [12], 58.1 µM (active); in [14], 83.4 µM (active); in assay [17], 28.5 µM (active); in [1], 66.9 µM (active) and 26.4 µM (active) and 37 µM (active). Moreover, the AC50 is 158 µM (active) in [2]; 26.4 µM (active) and 26 µM (active) and 26.2 µM (active) in assay [3]; 19.8 µM (active) and 9.23 µM (active) in assay [5]; 47.3 µM (active) in assay [6]; 167 µM (active) and 46.7 µM (active) in [7]; 75.6 µM (active) and 48.6 µM (active) in assay [8]. In addition, the AC50 in assay [20] is 61 µM (active) and 81.7 µM (active) and 24.8 µM (active). Moreover, the outcome in [11], in [13], in assay [15], in [16], in [18] and in [19] was inactive. Besides, the call in assay [1], in assay [2], in [3], in [5], in assay [6] and in [7] was inactive. The compound was called inactive in assay [8] and in assay [20].

The values above are taken from PubChem BioAssay (EPA / NIEHS).
